# A selection: hits, their analogues and other compounds. The true share with any hit is near 17%.
# ATXN2 expr inh: reduces ATXN2 reporter expression in HEK-293 cells; HEK-293 ATXN2-luciferase reporter, luminescence, 24 h; Potency, µM (top dose mostly 57 µM), for the others: top-dose activity change, negative = inhibition, actives largely listed as inhibitors; 360,000 compounds, 0.72% hits; note: % is set by controls: 0 for no effect and ±100 for the full control effect; nearly all actives have a fitted effect of over 55% in size
#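 ATXN2-luciferase reporter cells (luciferase flanked by upstream and downstream ATXN2 gene portions) were treated 24 h at 37 °C with compounds at up to 57 uM. SteadyGlo luminescence gave expression; GF-AFC fluorescence gave viability.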
# DT40 TDP1 no CPT: qHTS for Inhibitors of human tyrosyl-DNA phosphodiesterase 1 (TDP1): qHTS in cells in absence of CPT; DT40 Tdp1-/- hTDP1 cells, no CPT, ATP luminescence, 48 h; Potency, µM (highest dose often 46.2 µM), for inactives: at the top dose activity change, negative = growth inhibition, most hits filed as inhibitors; 420,000 compounds, 15% hits; AID 686978, 2013; note: % is set by controls: 0 for no effect and ±100 for the full control effect; nearly all actives have a fitted effect of over 55% in size
#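 DT40 Tdp1-/-;hTDP1 cells, no CPT (DMSO vehicle only), 400 cells/well; compounds pin-transferred; ≥48 hr, 37 °C; CellTiter-Glo 30 min RT dark, luminescence read.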
# TGFb inhibitor: blocks TGF-b signaling. HepG2 CAGA-GFP TGF-b/SMAD3 reporter, GFP fluorescence, 18 h; TGF-beta stimulated, 500 pg/mL final. Potency, µM (highest dose often 46.1 µM), for the others: top-dose activity, negative = inhibition, usual class: inhibitors. 410,000 compounds, 1.2% hits; note: % is set by controls: 0 for no effect and ±100 for the full control effect; nearly all actives have a fitted effect of over 65% in size
#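 Smad-responsive CAGA-GFP expression was quantified in HEPG2 cells exposed to compounds and 500 pg/mL final TGF-beta for 18 h at 37 degrees C; unstimulated wells defined full inhibition.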
# TDP1 cell CPT: growth inhibition of DT40 Tdp1-/-;hTDP1 cells with camptothecin (screen for TDP1 inhibitors). chicken DT40 Tdp1-/-;hTDP1 cells + 20 nM CPT, ATP luminescence, 48 h. 420,000 compounds, 12% hits. AID 686979. Potency, µM (top dose mostly 46.2 µM), for the others: at the top dose activity change, negative = growth inhibition, most hits filed as inhibitors; note: % is set by controls: 0 for no effect and ±100 for the full control effect; nearly all actives have a fitted effect of over 55% in size
#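 Chicken DT40 Tdp1-/- cells stably complemented with human TDP1 were seeded at 400 cells/well in medium containing 20 nM camptothecin, exposed to pin-transferred compounds, and grown at 37 °C for at least 48 hr. Viability was read as ATP luminescence.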
# HepG2 viability: counter-screen for TGF-b inhibitors: cytotoxicity in HepG2 cells; 410,000 compounds, 0.76% hits; Potency, µM (titrated, usually from 46.1 µM), for inactives: at the highest dose activity change, negative = cytotoxicity, usual class: cytotoxic; HepG2 CAGA-GFP viability, ATP luminescence, 18 h; AID 588856
#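 CellTiter-Glo luminescence gave cytotoxicity after 18 hours at 37 degrees C. The cells were HepG2 CAGA-GFP in 1% FBS DMEM, stimulated with 500 pg/mL TGF-beta after compound addition. %Activity was normalised to no-cell wells (complete cell-killing) and DMSO (no toxicity), and curves were fitted and classified.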
# ATXN viability: cell viability loss in ATXN counter-screen. Potency, µM (top dose mostly 56.7 µM), usual class: cytotoxic. 400,000 compounds, 0.49% hits. S2 cells (HEK-293 line with an ATXN2-luciferase reporter) viability, CellTiter-Fluor protease fluorescence, 24 h; note: nearly all actives have a fitted effect of over 40% in size
# * = called active by the depositor; i = inactive; u = inconclusive; x = not tested or not shown; ! = a repeat was not active; [ ] = another dose, or the depositor's remark. Calls come from the whole dose curve; as a rule, active = well fitted curve in the direction sought with a large enough effect; inconclusive = small, poorly fitted or top-dose-only effect, or another doubt; inactive = no such curve, though single readings can be large; an effect the other way counts as inactive or inconclusive. Potency is the fitted concentration of half-maximal effect.
SMILES,ATXN2 expr inh,DT40 TDP1 no CPT,TGFb inhibitor,TDP1 cell CPT,HepG2 viability,ATXN viability
COc1ccccc1/C=C/c1nc(C#N)c(N2CCCCCC2)o1,x,-27%,x,u,-19%,x
O=C(N/N=C/c1ccccc1Cl)c1ccncc1,x,-13%,10%,0%,7%,i
Cc1cccc(N2CCN(C(=O)c3ccnn3C)CC2)c1C,6%,-7%,0%,-14%,8%,i
COc1ccc2[nH]c(CN3CCN(C(C)C)C(CCO)C3)c(C)c2c1 (stereo unspecified),-15%,-24%,11%,16%,6%,i
Cc1cc(Cl)ccc1OCC(=O)N(Cc1ccco1)C1CCS(=O)(=O)C1 (stereo unspecified),x,u,-15%,-12%,-9%,i
Cc1nc(N/N=C/c2cccc(F)c2)cc(N2CCOCC2)n1,-6%,u,70%,u,-18%,i
Clc1cccc(Cc2c(C3CCCCC3)nc3ccc(Cl)cn23)c1,-11%,u,u,u,-18%,u
Cc1sc(NC(=O)CSc2nnc(N)s2)c(C#N)c1C,1%,1%,11%,22%,13%,i
O=C(O)c1c(Cl)c(Cl)c(Cl)c(Cl)c1C(=O)OCC1CCCO1 (stereo unspecified),x,12%,u,6%,-59%,i
Cn1c(=O)c2c(nc(SCCN3CCOCC3)n2Cc2cccc3ccccc23)n(C)c1=O,-61%,5.2µM*,-9%,8.2µM*,-22%,i
O=C(Nc1cccnc1)c1ccc(Cl)c(S(=O)(=O)N2CCc3ccccc32)c1,-18%,-18%,-31%,22%,3.5µM*,i
COc1ccccc1CCNS(=O)(=O)CCNC(=O)c1ccc2c(c1)OCO2,7%,u,18%,u,2%,i
CCOC(=O)C1CCCN(S(=O)(=O)c2cc(Br)cc3c2N(C(C)=O)CC3)C1 (stereo unspecified),-8%,-13%,10%,-19%,-2%,i
CC(C)C1Oc2ccccc2N(CC(=O)N(Cc2ccccn2)CC2CCCO2)C1=O (stereo unspecified),-4%,u,0%,-26%,0%,i
CC1CCCN(Cc2c(O)ccc3c2O/C(=C\c2ccco2)C3=O)C1 (stereo unspecified),-2%,26µM*,22%,15µM*,16%,x
CN1/C(=C/C=C(C#N)C#N)C(C)(C)c2ccccc21,13%[11.3 µM],1%,-5%,-21%,5%,i
Cc1c(Cl)cccc1NC(=O)c1ccccc1-c1ccccc1C(=O)O,4%,0%,11%,3%,7%,i
c1ccc(N=c2nc(-c3ccccc3)n(-c3ccccc3)s2)cc1,x,5.6µM*,2.8µM*,6.3µM*,-84%,x
COc1cccc(-c2cn3c(n2)sc2cc(C(=O)NCCC4=CCCCC4)ccc23)c1,x,6.5µM*,-21%,13µM*,-22%,x
COC(=O)c1ccccc1NC(=O)CCC(=O)N1CC(C)Oc2ccc(C)cc21 (stereo unspecified),-4%,u,-1%,15µM*,-2%,i
CCCc1cc(=O)[nH]c(Nc2cc(Cl)cc(Cl)c2)n1,u,16µM*,u,15µM*,-65%,u
CC1(C)OC2C[C@](O)(C(N)=O)C[C@H](O)[C@H]2O1 (stereo partly specified),x,-1%,x,0%,x,x
COc1cccc(N2CCN(Cc3nc4scc(-c5ccccc5)c4c(=O)[nH]3)CC2)c1,-16%,5.2µM*,-18%,5.2µM*,16%,i
CC(=O)Nc1cccc(NC(=O)Cc2csc(COc3cccc(C)c3)n2)c1,-27%,21µM*,-13%,15µM*,-21%,u
CC(=O)Nc1ccc(NC(=O)c2ccc3sc([C@H]4C[C@H](O)[C@@H](CO)O4)nc3c2)cc1,4%,-2%,-5%,-11%,-4%,i
SMILES,ATXN2 expr inh,DT40 TDP1 no CPT,TGFb inhibitor,TDP1 cell CPT,HepG2 viability,ATXN viability
COc1ccc(N2CCN(CCCNC(=O)c3cnn(-c4ccc(F)cc4)c3-n3cccc3)CC2)cc1,-15%,x,-10%,x,-2%,i
CCC(C)(C)c1ccc(Oc2ccc(N)cc2)cc1,6.7µM*,u,u,-11%,-23%,i
COc1cc(C=NNC(=O)c2ccccc2-n2cccc2)ccc1O,-9%,u,6%,26µM*,-13%,i
COc1cc(C(=O)NNC(=S)NC(=O)c2ccccc2C)cc(OC)c1OC,u,u,u,16µM*,-12%,i
CCCCC(CCC(=O)Nc1cccc([N+](=O)[O-])c1)C(=O)O (stereo unspecified),4%,9%,-7%,-1%,-58%,i
CCCCCCCn1c2c(c(=N)c3ccccc31)CCC2,x,0.58µM*,u,0.52µM*,2%,u
COc1cccc(CNC(=O)[C@@H]2CCCN2C(=O)[C@H]2CCCCN2C(=O)OC(C)(C)C)c1,7%,-14%,x,-19%,x,u
CCOC(=O)C(C)Sc1nc(-c2ccccn2)ncc1OC (stereo unspecified),-36%,5.8µM*,u,2.9µM*,-17%,i
N#CC1=C(SCC(N)=O)NC2=C(C(=O)c3ccccc32)C1c1ccc(Cl)cc1 (stereo unspecified),u,16µM*,0%,29µM*,13%,u
COc1ccc(CN2CCC2(C)C(=O)Nc2ccc(OC)c(OC)c2)cc1 (stereo unspecified),-1%,u,27%,u,-5%,i
CCN(CCCNC(=O)CN1N=C(c2ccc(C)cc2)CCC1=O)c1ccccc1,x,23µM*,u,u,-23%,x
O=C(COc1ccc(Br)cc1Cl)N1CCN(c2ccccn2)CC1,-8%,-7%,-11%,-1%,-5%,i
COC(=O)C1=CN(CC2CCCO2)C=C(C(=O)OC)C1c1ccsc1 (stereo unspecified),1%,2%,-3%,12%,12%,i
O=C1c2ccccc2-n2c1nc1ccccc1c2=O,-7%,1.3µM*,u,1.3µM*,-32%,i
